# Source: paper PMC7819943, “Rice protein-binding microarrays: a tool to detect cis-acting elements near promoter regions in rice”
# Whole data set: some 68,000 sequences, median “fluorescence intensity (a.u.)” near 9,100, cut for the highest 2% near 16,000. This excerpt belongs to a sample that is enriched for the highest values.
# Target: OsWRKY34 (Oryza sativa, UniProt Q0JBA9 1-250)
# Test: protein-binding microarray (RPBM); PBS, 2% BSA, 51.3 ng/ul salmon testes DNA, 50 uM zinc acetate, 200 nM TF, 25 C, 1 h; high values mean tight binding
# Details: protein: recombinant; tags: N-terminal polyhistidine and DsRed monomer fusion (pET32a); label: CyDye5-dUTP incorporated in the synthesized complementary strand; 3' TTTTT single-stranded linker to array surface; dsDNA, one strand shown
# Summary of the method: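 Ni–NTA purification followed expression in E. coli BL21-CodonPlus of transcription factors fused N-terminally to a polyhistidine tag and DsRed. At 200 nM in PBS with 2% BSA, salmon testes DNA and 50 µM zinc acetate, the protein was incubated for 1 h at 25 °C with a custom Agilent array that had been primer-extended with Cy5-dUTP and blocked with 2% BSA. After washing, the array was read on an Axon 4000B scanner. The binding signal is per-feature fluorescence intensity in arbitrary units.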
# OsWRKY34, sequence (Q0JBA9 entry or part of it): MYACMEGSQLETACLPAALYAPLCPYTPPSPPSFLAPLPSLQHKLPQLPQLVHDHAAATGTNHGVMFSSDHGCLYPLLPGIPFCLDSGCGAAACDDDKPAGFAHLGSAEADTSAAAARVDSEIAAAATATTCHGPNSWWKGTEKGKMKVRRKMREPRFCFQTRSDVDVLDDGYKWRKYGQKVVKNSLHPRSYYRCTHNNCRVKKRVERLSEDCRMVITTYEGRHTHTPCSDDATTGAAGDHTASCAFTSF
row,Sequence,binding signal
1,GCCGTTGACTTTTTATTACATGTTTGACCGTTCGTCTTATCGGAGTCACCTAGTGCAG,62900 fluorescence intensity (a.u.)
2,GAAGCTTCCTCGTCGTCCTTTGTTGGGTTGGGTTGGGTTGCGGAGTCACCTAGTGCAG,21000 fluorescence intensity (a.u.)
3,ATGTTTGACTTTTTTTTAAAAAATTTATATTTTTTTAAATCGGAGTCACCTAGTGCAG,8390 fluorescence intensity (a.u.)
4,TTACTACTACCACTCGTTTTCTTGGCTTGGTTTGGTTTGGCGGAGTCACCTAGTGCAG,13000 fluorescence intensity (a.u.)
5,ACCTTTCCTTTCATCTCTTCCGCTGGTTTTGTGGGATATTCGGAGTCACCTAGTGCAG,12800 fluorescence intensity (a.u.)
6,GGCGGGCGCGGTGGAGGCGGGGAGGAAGGGGAGCGGAGGTCGGAGTCACCTAGTGCAG,9390 fluorescence intensity (a.u.)
7,CGGCGGAGGAGGAGGTTTCTTGCTCGTTTCTTGGGTTGCGCGGAGTCACCTAGTGCAG,10800 fluorescence intensity (a.u.)
8,ATTTTGTGTTTTTGTGGTGGTAATATTGTTTTTGAGTTCTCGGAGTCACCTAGTGCAG,9700 fluorescence intensity (a.u.)
9,TCTAGATTTATCCCCATTTTTGGCTGGGCCTTCTATTTAACGGAGTCACCTAGTGCAG,8720 fluorescence intensity (a.u.)
10,GGAGATCCTGAGGCAGCGGGGAGAGGGGAGGTGGGCGATGCGGAGTCACCTAGTGCAG,10500 fluorescence intensity (a.u.)
11,CGCCGTTGACTTTTTGTTTAACGTTTGACCATTTGTCTTACGGAGTCACCTAGTGCAG,24400 fluorescence intensity (a.u.)
12,ACGGTGGCGTTGTGCCCTGTGATGGTGTCCGCGTTGTGTCCGGAGTCACCTAGTGCAG,8990 fluorescence intensity (a.u.)
13,TGTCAGGTCAAATCGGGGAGGCGGGGTGCGTACCAACGGTCGGAGTCACCTAGTGCAG,11900 fluorescence intensity (a.u.)
14,TGACACCGTTGACTTTTTTGTCTAAAGTTTAACCATTCGTCGGAGTCACCTAGTGCAG,32400 fluorescence intensity (a.u.)
15,ATATTTGACGACGTTGATTTTTTTTAAATATGTTTGACCGCGGAGTCACCTAGTGCAG,9090 fluorescence intensity (a.u.)
16,ACACGCCCGCCCGCCGCCTCCACCGTCTCCGCTCGCCGCGCGGAGTCACCTAGTGCAG,10500 fluorescence intensity (a.u.)
17,TTCGTTGTTGGTGGTGGTGGCGGGCGGAAGATGCGGTTGCCGGAGTCACCTAGTGCAG,10000 fluorescence intensity (a.u.)
18,TGCCCGACTTGGCTTTCTCCTCCTCTCTCCTCCCGCAACCCGGAGTCACCTAGTGCAG,8600 fluorescence intensity (a.u.)
19,ATATTTGGTTTTTTTTCGTACTTTTTTTCGCCCGGTTTTTCGGAGTCACCTAGTGCAG,20800 fluorescence intensity (a.u.)
20,CGGCGGCGGCGGCGGCGGCGGCGGAGGTGGTGTGGGTGGGCGGAGTCACCTAGTGCAG,8220 fluorescence intensity (a.u.)
21,CTTTCCTGCACCTCCACTTTATTTAGTTCATTAATTGAATCGGAGTCACCTAGTGCAG,8660 fluorescence intensity (a.u.)
22,ATTGGGGCGGCGGTGGCGGGCTAGGGTTTCGTAGATTCGACGGAGTCACCTAGTGCAG,9960 fluorescence intensity (a.u.)

row,Sequence,binding signal
1,GCGCCCACGAACCTTGTCTTCAAGCAATCCCACACTTCCTCGGAGTCACCTAGTGCAG,9490 fluorescence intensity (a.u.)
2,TTCTCTTTTATCTGTTTGCTTCCTATAAATTCTACGCGATCGGAGTCACCTAGTGCAG,8480 fluorescence intensity (a.u.)
3,TCTTCCTCATGCGATTTGGTTGGTTGGTTTGACGCTACACCGGAGTCACCTAGTGCAG,13600 fluorescence intensity (a.u.)
4,AAAGTGCCGTATTTTTGTGTTTCTGTTGTAGTGGTAATTACGGAGTCACCTAGTGCAG,12000 fluorescence intensity (a.u.)
5,AAAACATGGTACAAATGCATACGCTCACACATGCACACTCCGGAGTCACCTAGTGCAG,8300 fluorescence intensity (a.u.)
6,ATTATATTTTAGGTCGCATTTTGATTCTTTTCATGTAATCCGGAGTCACCTAGTGCAG,8660 fluorescence intensity (a.u.)
7,TCTCGCCACCTTCGCCTCCATCTCATCGACCGCCCACTTCCGGAGTCACCTAGTGCAG,12800 fluorescence intensity (a.u.)
8,ATTTTTACCCTTCTCCTGTGTTTTTGTTGCTGTGATTCAACGGAGTCACCTAGTGCAG,8570 fluorescence intensity (a.u.)
9,CACTAAAGTTTCATTGGGTTTTCAGTTTTCACTTCATTATCGGAGTCACCTAGTGCAG,10700 fluorescence intensity (a.u.)
10,TGTCCAGTCGTCACCCTGCTGCTTCCCTGCCACTGCCCTACGGAGTCACCTAGTGCAG,17000 fluorescence intensity (a.u.)
11,ATCAAATGGTCATTCCAACGGTTGTCCTGTGCTTTTGTAACGGAGTCACCTAGTGCAG,8020 fluorescence intensity (a.u.)
12,TTGTCTCCTATCTTGTGCCGTGCCTTCTTAAACCATTGCTCGGAGTCACCTAGTGCAG,8610 fluorescence intensity (a.u.)
13,TTTGATTTTGGTCAAAGTCAAACTACTCTAAGTTTGACTACGGAGTCACCTAGTGCAG,13400 fluorescence intensity (a.u.)
14,AAACAGAGGTTTTTCTCCTGTACATGTGTCCCATGCCAACCGGAGTCACCTAGTGCAG,9880 fluorescence intensity (a.u.)
15,GATTTGGGTTGAAATATGATATGGGTTGGATTGGTTTGGACGGAGTCACCTAGTGCAG,16100 fluorescence intensity (a.u.)
16,ATACTCGAGATGGGCGCTTGGTACTTGCATGTTTCCATTCCGGAGTCACCTAGTGCAG,8680 fluorescence intensity (a.u.)
17,TTAACTCGACAGTTTGTGTGTGATTTCAGTACTACCACGACGGAGTCACCTAGTGCAG,10400 fluorescence intensity (a.u.)
18,TGGCTGAGCTTCTTTGCGTGTTCTTGTTTGGGTTTTGGGGCGGAGTCACCTAGTGCAG,18700 fluorescence intensity (a.u.)
19,GGAGAGGGAGCGGGAGAGGGAGGATTGGAGGATGTGGGGACGGAGTCACCTAGTGCAG,8940 fluorescence intensity (a.u.)
20,CCTAGACCCCTTCTCACGCCGCCAGCCCGTCACACCGAGTCGGAGTCACCTAGTGCAG,8790 fluorescence intensity (a.u.)
21,ATCGCCGCAACCACCAACCTCTCGAGGCCGTTCGAATCCCCGGAGTCACCTAGTGCAG,12300 fluorescence intensity (a.u.)
22,AACTGAATTGTTGGTTTTTTCGGTTTTCGGTTGTCAGTTCCGGAGTCACCTAGTGCAG,11900 fluorescence intensity (a.u.)
